PBM binding z-score data for 40 sequences are collected here from the supplement of paper PMC6555819.

One test has as its system PXR homodimer (NR concentration 270 nM). The test is described as follows: PBM binding z-score (relative to random genomic background probes); higher = stronger binding; sequences stand for … in GC…GCGATTGACAGCGTAGAATGAAGG
An outline of the steps:
(§1)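 Random background probes are the reference for binding z-scores. These scores derive from regression-normalized fluorescence on custom Agilent 4×180K protein-binding microarrays incubated 1 h with ligand-free nuclear receptor dimers. Binding was detected with antibodies against each partner (one per run).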
For CCTCCTAGGTCATGGTCAGCTAATCTACAGTATG, the PBM binding z-score turned out to be 0.241.
On the same count and under the same terms, as for CCAGACAGGTGAAAGGTAACACAGTCTGGTACGC, the figure is -0.0519; as for AGAACGAGGGCAATGAGTTGATAGCGCGGGTGGC, 4.62; as for ATATGTAGGTTATCGGGTCAATCAGTTTGCGCAT, 3.23.
ACAGACAGATGAGTGAAGGTAACTCAGCTGGACG displayed a PBM binding z-score of 0.186.
Sequence GCAGACAGGTGAAAAGCAGGTAACTCAGGGTGGC returned a PBM binding z-score of -0.329.
On the same count and under the same terms, as for TCGAGTAGGTTACCAAGGGGGCATTCAGCTTTCT, the figure is 0.477; as for GCGACTGGGGCAAAGCAGGTTACCAAAAGGTTGG, -0.452.
Take ATATGTAGGTTACATCCAGGTCATTCAGGCTATG: the PBM binding z-score was 4.54.
Still for that read-out and setting: the figure for CCTACTGGGCCAAATGTCATTGATTCCAATGCTC is -0.329; for ACTGTTAGTTGACTTAGGGCAACCGATACGACGC it is 0.341; for ATCTAAAGGTCGAGGTGAGTATAGAGAAAGGGAA it is 1.07.
CCTAGTTGGTCAAGGGCACACACGCTATAGGTAC returned a PBM binding z-score of 0.494.
In turn, TCTTGTAGATCAACAGGAGGCTAAGAAAGATCGA came in with a PBM binding z-score of -0.799.
In the case of TCATATAGGTAAACAGGTGAAAATCCGTAAGTTA, the PBM binding z-score came to 0.297.
CGTCCAAGGTCTATGCTAGGTCAGTGAAAGCATT registered a PBM binding z-score of -0.113.
On to CGTCCAAGGTCAAGGTCAGTGGAAGAGACTCGAA, for which the PBM binding z-score amounted to 1.08.
The sequence AGAATGAGGTTATTAAGTTCAGGGAATTGCGGTC came in with a PBM binding z-score of 13.8.
CCTTACGGGTCACTCCAGGTAATAGCATCGGAGT gave a PBM binding z-score of 0.169.
ATCGAAAGGACGACGAGGTGAGTATACACCGTTT yielded a PBM binding z-score of -0.293.
Same read-out and setting: as for CGTCCAAGGTCATAGGAGGTCAGTGAAGACAGAT, the figure is 4.38; as for GATACAGGGTCAAGGCCAGAGAACGCGTATTGAT, 0.476; as for TCTATTAGTTGAAAGGCAACCGACGAGTCCGTTT, 0.704.
On to CCGACTGGGGCAAAGGTTACCATCCTCAGTACGA, for which the PBM binding z-score is -0.625.
Take TCTTGTAGATCAAGCAGGATAAGAAAGCCTGAGT: the PBM binding z-score was 0.538.
Turning to AGACCGAGGGCACGCTGAGTTGATAGCAGAGTAG, the PBM binding z-score is -0.245.
For the sequence TCTAGTTGGTCACCGAGGTCACACACGACGGGTA, the PBM binding z-score was found to be 2.5.
CGTGCAAGGTCAGCAGGTCAGTGAAAGCGACGTG gave a PBM binding z-score of 0.564.
The same measure, in the same setting: the figure for CCTCGCAGGACAACAGGAGGTCAGAGCTGCCAGA is 0.261.
In turn, ATCTCTAGATAAAAGTTCAGTGAATCCCGAGGAT returned a PBM binding z-score of 1.32.
With CCTAGCAGGCCAGGGTCAATCAAGCATTTCGCTT, the PBM binding z-score is -0.3.
With TCTTGTACATCAAAGGTTAAGAAAGCCGAAGCCT, the PBM binding z-score turned out to be 0.178.
Take ACTATTAGTTGAGACGAGGGCAACCGTTAGGTTG: the PBM binding z-score came out at 0.226.
AGAATGAGGTTATTAAGATCAGGCAATTGCGGTC: the PBM binding z-score stood at 0.322.
Still for that read-out and setting: the figure for GCATATAGATAATACAAGGTGAAAGTCCGATTGT is 0.246; for GCTTGTAGATCAAGGTTAGGAAAGACTAAGCTAA it is -0.422.
The sequence AGAATGATGTTATTAAGATCAGGGAATTGCGGTC had a PBM binding z-score of -0.0811.
In turn, CCGACTGGGGCAAAGGTTACCATTCTCAGTACGA displayed a PBM binding z-score of -0.502.
In turn, ATATGTAGGTTATCGGGTCATTTAGTTTGCGCAT yielded a PBM binding z-score of 4.87.
Still for that read-out and setting: as for TCATATAGGTAAATGCTAGGTTAAAGTCCGATCT, the figure is 0.768.

The test system of a further test is RARa:RXR (NR concentration 270 nM, RXRa partner concentration 90 nM). The description is as above. An outline of the steps: as §1
CCTCCTAGGTCATGGTCAGCTAATCTACAGTATG yielded a PBM binding z-score of 2.36.
Same read-out and setting: the figure for CCAGACAGGTGAAAGGTAACACAGTCTGGTACGC is 1.69; for AGAACGAGGGCAATGAGTTGATAGCGCGGGTGGC it is -0.0907; for ATATGTAGGTTATCGGGTCAATCAGTTTGCGCAT it is 4.04.
The sequence ACAGACAGATGAGTGAAGGTAACTCAGCTGGACG returned a PBM binding z-score of 0.101.
In turn, GCAGACAGGTGAAAAGCAGGTAACTCAGGGTGGC gave a PBM binding z-score of 0.143.
For the sequence TCGAGTAGGTTACCAAGGGGGCATTCAGCTTTCT, the PBM binding z-score came to 2.6.
As for GCGACTGGGGCAAAGCAGGTTACCAAAAGGTTGG, the PBM binding z-score amounted to 0.862.
In turn, ATATGTAGGTTACATCCAGGTCATTCAGGCTATG displayed a PBM binding z-score of 3.35.
In turn, CCTACTGGGCCAAATGTCATTGATTCCAATGCTC had a PBM binding z-score of 0.0171.
As for ACTGTTAGTTGACTTAGGGCAACCGATACGACGC, the PBM binding z-score stood at 0.582.
In the case of ATCTAAAGGTCGAGGTGAGTATAGAGAAAGGGAA, the PBM binding z-score is 3.32.
In turn, CCTAGTTGGTCAAGGGCACACACGCTATAGGTAC showed a PBM binding z-score of 0.731.
Same read-out and setting: as for TCTTGTAGATCAACAGGAGGCTAAGAAAGATCGA, the figure is -0.313; as for TCATATAGGTAAACAGGTGAAAATCCGTAAGTTA, 1.4; as for CGTCCAAGGTCTATGCTAGGTCAGTGAAAGCATT, 1.03.
Consider CGTCCAAGGTCAAGGTCAGTGGAAGAGACTCGAA, for which the PBM binding z-score amounted to 4.79.
On the same count and under the same terms, as for AGAATGAGGTTATTAAGTTCAGGGAATTGCGGTC, the figure is 2.88; as for CCTTACGGGTCACTCCAGGTAATAGCATCGGAGT, 3.88.
Take ATCGAAAGGACGACGAGGTGAGTATACACCGTTT: the PBM binding z-score amounted to 0.0451.
The sequence CGTCCAAGGTCATAGGAGGTCAGTGAAGACAGAT had a PBM binding z-score of 5.77.
Consider GATACAGGGTCAAGGCCAGAGAACGCGTATTGAT, for which the PBM binding z-score turned out to be 4.41.
Turning to TCTATTAGTTGAAAGGCAACCGACGAGTCCGTTT, the PBM binding z-score is 0.467.
For the sequence CCGACTGGGGCAAAGGTTACCATCCTCAGTACGA, the PBM binding z-score was 4.05.
Sequence TCTTGTAGATCAAGCAGGATAAGAAAGCCTGAGT gave a PBM binding z-score of 0.108.
AGACCGAGGGCACGCTGAGTTGATAGCAGAGTAG showed a PBM binding z-score of 0.998.
In the case of TCTAGTTGGTCACCGAGGTCACACACGACGGGTA, the PBM binding z-score stood at 5.61.
As for CGTGCAAGGTCAGCAGGTCAGTGAAAGCGACGTG, the PBM binding z-score is 4.71.
Take CCTCGCAGGACAACAGGAGGTCAGAGCTGCCAGA: the PBM binding z-score amounted to 2.26.
Regarding ATCTCTAGATAAAAGTTCAGTGAATCCCGAGGAT, the PBM binding z-score amounted to 0.986.
In the case of CCTAGCAGGCCAGGGTCAATCAAGCATTTCGCTT, the PBM binding z-score turned out to be 4.4.
For TCTTGTACATCAAAGGTTAAGAAAGCCGAAGCCT, the PBM binding z-score came to 2.66.
As to ACTATTAGTTGAGACGAGGGCAACCGTTAGGTTG, the PBM binding z-score is 0.588.
Turning to AGAATGAGGTTATTAAGATCAGGCAATTGCGGTC, the PBM binding z-score is 1.47.
Regarding GCATATAGATAATACAAGGTGAAAGTCCGATTGT, the PBM binding z-score is 0.795.
In turn, GCTTGTAGATCAAGGTTAGGAAAGACTAAGCTAA showed a PBM binding z-score of -0.0199.
Consider AGAATGATGTTATTAAGATCAGGGAATTGCGGTC, for which the PBM binding z-score was determined as 0.136.
Turning to CCGACTGGGGCAAAGGTTACCATTCTCAGTACGA, the PBM binding z-score came out at 3.87.
ATATGTAGGTTATCGGGTCATTTAGTTTGCGCAT registered a PBM binding z-score of 3.6.
For the sequence TCATATAGGTAAATGCTAGGTTAAAGTCCGATCT, the PBM binding z-score came to 1.29.
